Compound activity as filed in PubChem.
In the library only some 4% were active in any assay of this set; here they are far more common.
RecA splice inh: Mtb RecA intein splicing inhibitors, primary screen, biochemical, fluorescence, HTS | 0.75% of 290,000 active | Protein RecA (Mycobacterium tuberculosis (strain ATCC 25618 / H37Rv)), P9WHJ3 | inhibition, % (concentration not given with the values) | cell-free RecA intein splicing; in the data active = inhibition above about 30%;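 also: 0% = vehicle wells and 100% = reference inhibitor control wells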
Target sequence (P9WHJ3 whole entry, looked up, canonical isoform): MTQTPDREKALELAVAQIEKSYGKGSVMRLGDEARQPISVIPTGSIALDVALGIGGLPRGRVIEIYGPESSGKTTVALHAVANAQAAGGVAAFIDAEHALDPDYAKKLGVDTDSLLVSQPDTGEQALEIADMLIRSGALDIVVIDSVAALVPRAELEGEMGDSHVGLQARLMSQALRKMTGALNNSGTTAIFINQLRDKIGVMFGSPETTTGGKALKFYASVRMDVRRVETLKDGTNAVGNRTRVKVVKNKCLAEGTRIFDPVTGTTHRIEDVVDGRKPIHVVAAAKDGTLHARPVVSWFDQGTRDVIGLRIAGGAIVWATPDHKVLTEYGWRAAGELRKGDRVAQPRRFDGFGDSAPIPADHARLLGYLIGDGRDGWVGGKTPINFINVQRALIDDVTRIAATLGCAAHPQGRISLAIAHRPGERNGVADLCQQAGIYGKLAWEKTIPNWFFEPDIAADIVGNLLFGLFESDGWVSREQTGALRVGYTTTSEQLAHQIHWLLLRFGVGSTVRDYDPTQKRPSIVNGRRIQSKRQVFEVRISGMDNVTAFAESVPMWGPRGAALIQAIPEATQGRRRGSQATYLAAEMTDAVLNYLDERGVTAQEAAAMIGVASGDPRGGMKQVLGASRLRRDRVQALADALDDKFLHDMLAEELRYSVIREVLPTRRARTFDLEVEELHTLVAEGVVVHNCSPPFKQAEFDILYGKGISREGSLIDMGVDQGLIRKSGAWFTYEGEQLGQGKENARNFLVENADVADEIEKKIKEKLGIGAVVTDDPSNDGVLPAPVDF
FBA Mtb inh: Mtb FBA enzyme inhibitors, primary screen, biochemical, fluorescence, strain H37Rv. 2.3% of 360,000 active. purified M. tuberculosis FBA, fluorescence read-out. inhibition, % at 1 µM. Fructose-bisphosphate aldolase (Mycobacterium tuberculosis (strain ATCC 25618 / H37Rv)), …; in the data active = inhibition above about 27%;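 also: 0% = vehicle and 100% = reference inhibitor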
Mtb betalactam: beta-lactam sensitization of Mtb H37Rv, H37Rv | M. tuberculosis H37Rv growth with meropenem, percent inhibition | inhibition, % at 25 µM | 0.27% of 330,000 active; call rule not given here;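 also: growth measured after seven days incubation then overnight dye step; 0% = bacteria only wells and 100% = bacteria with antibiotic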
Rv3671c protease: Rv3671c serine protease inhibitors, primary screen, biochemical, fluorescence polarization, M. tuberculosis H37Rv; P9WHR9; inhibition, % at 5.96 µM; 0.048% of 320,000 active; in the data active = inhibition above about 38%;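 also: extracellular domain of Rv3671c used as enzyme; 0% = enzyme with DMSO and 100% = no enzyme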
Mtb UGM inh: M. tuberculosis UGM enzyme inhibitors, primary screen, biochemical, fluorescence polarization, single point; purified UGM, fluorescence polarization probe displacement; AID 504406, 2011; UDP-galactopyranose mutase (Mycobacterium tuberculosis (strain ATCC 25618 / H37Rv)), …; 0.06% of 320,000 active; inhibition, % at 10 µM; in the data active = inhibition above about 10%, passing the limit was not always enough
GDH-TPI inh: GDH-TPI coupling enzyme inhibitors, primary screen, artefact control for M. tuberculosis FBA inhibitor project, biochemical, absorbance, full deck. GDH-TPI coupled enzyme counterscreen, NADH absorbance. inhibition, % at 4.8 µM. 1.2% of 360,000 active; in the data active = inhibition above about 30%;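 also: 0% = DMSO wells and 100% = wells lacking the enzyme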
Active calls of the source: *; i = inactive; . = not tested or not shown; + = active, no number.

SMILES	RecA splice inh	FBA Mtb inh	Mtb betalactam	Rv3671c protease	Mtb UGM inh	GDH-TPI inh
Cc1ccc(NC(=O)CSc2cn[nH]n2)cc1	0	2	-1	-8	0	-2
Cc1c(OC(C)C(=O)NCCCn2ccnc2)ccc2c3c(c(=O)oc12)CCC3 (stereo not drawn)	-2	24	3	-5	2	2
CC(=O)OC1(C(C)=O)CCC2C3CC(Cl)C4=CC(=O)CCC4(C)C3CCC21C (stereo not drawn)	.	3	.	.	.	6
CCCOC(=O)c1ccc(OC(=O)c2ccco2)cc1	37*	0	99	-2	-4	-4
COc1ccccc1NC(=O)CSc1nnc(-c2ccoc2C)n1C	0	1	4	6	1	-2
CCOc1ccccc1NC1=C(OC)C(=O)C(Nc2ccccc2OCC)=C(OC)C1=O	.	0	.	.	.	-3
Cc1ccc(NC(=O)CS(=O)c2ccccc2N)c(C)c1 (stereo not drawn)	-4	1	-1	4	0	-5
Cc1ccc(CN2C(=O)C(C)Nc3ncnc(N4CCOCC4)c32)cc1 (stereo not drawn)	6	2	-12	-11	2	6
N#C/C(C(=O)N1CCCCC1)=C1\Nc2ccccc2S1	16	-2	81	3	2	54*
COc1cccc(/C=N/n2c(N)c(S(=O)(=O)c3cccs3)c3nc4ccccc4nc32)c1	-1	3	4	-4	-1	3
COc1ccc(C(=O)n2cnnc2N)cc1	5	3	-7	2	0	0
CN(C)c1ccc(C=c2c3cc([N+](=O)[O-])ccc3n3c2cc(-c2ccccc2)[n+]3C)cc1	.	-3	.	.	.	42*
COC(=O)C1=CN(C(C)C)C=C(C(=O)OC)C1c1cc(Br)c(OC)c(OC)c1	i	154*	-9	1	-3	6
Cc1cccc(N=Cc2c(O)n(-c3ccccc3C)c(=O)[nH]c2=O)c1	-3	-2	2	-4	0	48*
COC(=O)N/N=C/c1cc(C)n(-c2ccccc2)c1C	-1	-2	-1	2	-4	10
CC(=O)C1=C(O)C(=O)N(c2ccc(S(=O)(=O)Nc3nccs3)cc2)C1c1ccc([N+](=O)[O-])cc1 (stereo not drawn)	2	-3	-3	-1	1	28
COc1cc(/C=C2\COC/C(=C\c3ccc(O)c(OC)c3)C2=O)ccc1O	-2	-11	99	2	-1	30
O=C(CN(C(=O)CNC(=O)c1ccco1)c1cccc(F)c1)NC1CCCCC1	-10	3	-11	5	0	0
c1ccc(-c2cc3nc(NCc4cccs4)nc(NCc4ccc5occc5c4)c3s2)cc1	.	6	.	.	.	10
COc1ccc(C=NNC(=S)NN=Cc2ccc(OC)c(OC)c2)cc1OC	.	-1	.	.	.	64*
O=C(Nc1ccc(OC(=O)c2cccs2)cc1)c1ccco1	1	-1	80	-11	-3	5
Cc1ccc2c(c1)c1ncnc(N3CCOCC3)c1n2C	-3	126*	-1	12	1	10
CCc1cc(C(=O)COc2ccccc2F)c(O)cc1O	7	-5	-5	1	0	38*
Cc1cc(O)c(C=O)c2c1C(=O)Oc1c(CO)c(O)c3c(c1O2)C(O)OC3=O (stereo not drawn)	.	1	-7	57*	4	16
Cc1cc(C)c(C)c(S(=O)(=O)ON2C(=O)c3ccccc3C2=O)c1C	.	35*	1	-1	1	2
SMILES	RecA splice inh	FBA Mtb inh	Mtb betalactam	Rv3671c protease	Mtb UGM inh	GDH-TPI inh
O=C(c1ccco1)N1CCN(c2nc(C3CC3)nc3sc4c(c23)CCCC4)CC1	38*	5	99	-2	-1	7
COc1cccc(NC(=O)C(=O)c2cn(CC(=O)N3CCCC3)c3ccccc23)c1	3	-1	2	2	-2	31*
CCc1cc(=O)oc2cc(C)cc(OCC(=O)N3CCC(C(=O)NC(C)C)(c4ccccc4)CC3)c12	3	66*	-4	1	-2	2
Cc1ccc(N2C(=O)c3ccccc3C2C(=O)c2ccc(O)cc2O)cc1 (stereo not drawn)	-2	-5	1	1	0	43*
COc1cc(/C=N/NC(=S)NCCN2CCOCC2)cc(OC)c1O	-17	4	-3	2	-2	49*
C=CCn1c(=O)c2c(nc(-n3nc(C)cc3C)n2C)n(C)c1=O	0	3	-5	.	6	-5
O=C(NCc1ccc(F)cc1)c1cccc2c1C(=O)c1ccc(N3CCC(Cc4ccccc4)CC3)cc1S2(=O)=O	.	2	6	-23	33*	14
CC1=CS/C(=C(/C#N)C(=O)N2CCOCC2)N1c1ccccc1	1	-5	0	9	2	32*
Cn1c(=O)c(=O)n(C)c2cc(S(=O)(=O)N3CCOCC3)ccc21	5	5	8	4	-1	1
O=C1c2ccccc2C(=O)N1OS(=O)(=O)c1ccc(F)cc1	-4	23	3	-8	0	1
CNC(=O)COc1coc(CN2CCN(C(=O)c3ccco3)CC2)cc1=O	-1	-3	-3	-8	-2	6
C[C@@H]1[C@H](O)C[C@@]23COC(=O)C2=CCCC3[C@@]1(C)CCC1COC(=O)C1 (stereo partly drawn)	.	14	-4	7	0	8
CC(C)NC(=O)c1ccc2c(=O)n(CC3CCCO3)c(=S)[nH]c2c1 (stereo not drawn)	0	0	8	-5	0	6
CCc1[nH]nc2c1C(c1cccc(OC(=O)N3CCOCC3)c1)C(C#N)=C(N)O2 (stereo not drawn)	69*	-4	11	-3	4	-2
COc1ccc(NC(=O)CN(C)C2=NS(=O)(=O)c3ccccc32)cc1Cl	.	1	-1	-1	.	0
CCNC(=S)N(CCCO)Cc1cc2cc3c(cc2[nH]c1=O)OCCO3	0	14	-10	-8	1	14
N#Cc1nc(-c2cccs2)oc1NCCc1ccccc1	11	+	86	6	1	15
COc1ccc(-c2cc(=O)[nH]c(=O)[nH]2)cc1	5	-4	-3	-2	-2	17
N=C1c2ccccc2CN1c1ccc(N2CCOCC2)c(S(=O)(=O)Nc2ccc(Cl)cc2)c1	2	.	1	-6	4	.
